# Screening results (PubChem BioAssay)
# Compounds with a hit are over-represented: about 12% of the library has one in this group of screens.
# PLK1 PBD block: qHTS for Inhibitors of PLK1-PDB (polo-like kinase 1 - polo-box domain): Primary Screen; Serine/threonine-protein kinase PLK1 (Homo sapiens), P53350; Plk1 PBD binding of FITC phosphopeptide, fluorescence polarization; Potency, µM, for the others: max response, negative = inhibition, most hits filed as inhibitors; 360,000 tested, 2.8% active; also: series mostly up to about 57 µM; nearly all actives have a fitted effect of over 65% in size
# VP16 counter: VP16 counterscreen qHTS for inhibitors of ROR gamma transcriptional activity; Drosophila S2 Gal4-VP16 UAS-luciferase, luminescence, 20 h; Potency, µM (doses to about 53.6 µM), for inactives: at the top dose activity, negative = inhibition, hits mostly inhibitors; 310,000 tested, 3.5% active; AID 2546, 2010;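 also: Gal4-VP16 expression switched on by copper sulfate through the metallothionein promoter; nearly all actives have a fitted effect of over 50% in size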
# ALDH1A1 block: qHTS Assay for Inhibitors of Aldehyde Dehydrogenase 1 (ALDH1A1); Aldehyde dehydrogenase 1A1 (Homo sapiens), P00352; Purified ALDH1A1, NADH fluorescence, propionaldehyde substrate; Potency, µM (titrated, usually from 75.3 µM), without a hit: at the highest dose activity, negative = inhibition, hits mostly inhibitors; 220,000 tested, 7.3% active; AID 1030, 2008; active = well fitted inhibition curve with a large enough effect, not every such curve was filed as active; inconclusive = small, poorly fitted or top-dose-only effect, or another doubt; inactive = no such curve, though single readings can be large or run the other way;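 also: plate controls were no enzyme wells and a reference inhibitor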
# Sfp inh: qHTS Assay for Inhibitors of Bacillus subtilis Sfp phosphopantetheinyl transferase (PPTase); Biochemical Sfp PPTase activity, qHTS; Potency, µM, for the others: largest response in the series, negative = inhibition, most hits filed as inhibitors; 310,000 tested, 3.5% active; AID 1490, 2009;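 also: the enzyme is Sfp with the accession as filed and its product quenches rhodamine fluorescence; 0% = enzyme reaction without inhibitor and -100% = no enzyme wells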
#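 Reaction rates are the 30-min fluorescence difference (ex 525, em 598 nm) in wells containing 15 nM Sfp, 5 uM rhodamine-CoA and 12.5 uM BHQ-2-YbbR at pH 7.6 with 10 mM MgCl2.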
# RORgamma inh: qHTS for inhibitors of ROR gamma transcriptional activity; Drosophila S2 Gal4-RORgamma UAS-luciferase reporter, 20 h; Potency, µM (top dose mostly 53.6 µM), for the others: at the highest dose activity change, negative = inhibition, hits mostly inhibitors; 310,000 tested, 5.4% active; AID 2551, 2010; Nuclear receptor ROR-gamma (Mus musculus), P51450; also: nearly all actives have a fitted effect of over 60% in size
# Target sequence (P51450 whole entry, looked up, the tested form may be a part): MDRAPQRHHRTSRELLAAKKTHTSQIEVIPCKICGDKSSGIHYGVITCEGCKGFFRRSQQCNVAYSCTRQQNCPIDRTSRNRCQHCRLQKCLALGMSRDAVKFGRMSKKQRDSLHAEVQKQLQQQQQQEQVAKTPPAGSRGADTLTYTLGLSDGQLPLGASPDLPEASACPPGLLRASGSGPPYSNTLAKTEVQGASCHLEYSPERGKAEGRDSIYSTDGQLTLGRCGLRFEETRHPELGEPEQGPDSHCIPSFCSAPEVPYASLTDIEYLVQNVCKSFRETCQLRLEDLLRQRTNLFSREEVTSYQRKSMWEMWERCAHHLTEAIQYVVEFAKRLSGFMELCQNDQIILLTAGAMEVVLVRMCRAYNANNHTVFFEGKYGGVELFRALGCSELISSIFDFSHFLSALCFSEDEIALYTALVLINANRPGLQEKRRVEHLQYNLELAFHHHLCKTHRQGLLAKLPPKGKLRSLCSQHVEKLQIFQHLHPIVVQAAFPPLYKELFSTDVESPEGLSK
#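 Compounds are pin-transferred onto Drosophila Schneider cells expressing a copper-inducible Gal4–ROR gamma transactivation domain fusion. After 1 hr, copper sulfate is added to 700 uM final; luciferase is read 20 hr later.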
# * hit, by the source's call; ? = inconclusive; · = no result given; [ ] = another dose, or the depositor's remark. Unless noted, calls follow the shape of the dose curve; as a rule, active = well fitted curve in the direction sought with a large enough effect; inconclusive = small, poorly fitted or top-dose-only effect, or another doubt; inactive = no such curve, though single readings can be large; an effect the other way counts as inactive or inconclusive. Unless noted, % is scaled to controls: 0 for no effect and ±100 for the full control effect; potency is read from the fitted curve at half-maximal effect.
SMILES,PLK1 PBD block,VP16 counter,ALDH1A1 block,Sfp inh,RORgamma inh
O=C(C1CCCN(Cc2ccc(Cl)cc2)C1)N1CCCCC1 (stereo not drawn),-4%,14%,·,-3%,20%
Cc1nc(SCC(=O)O)c(C#N)c2c1CCCC2,?,4%,·,-4%,30%
CCN(CC)c1ccc(SS(=O)(=O)O)cc1,6.7µM*,-6%,13µM*,45µM*,-8%
CCCCc1nnc(NC(=O)CSc2nc(O)c(-c3ccccc3)c(=O)[nH]2)s1,-12%,-10%,-2%,?,-1%
COCCN(CCOC)c1nc(C)nc2c1nc(-c1ccccc1)n2CCCN1CCCCC1C (stereo not drawn),·,-3%,?,24%,-6%
FC(F)(F)c1ccc(C2[C@H]3CN(Cc4cccnc4)[C@H](c4ccccc4)C34CC2(c2cccnc2)C4)cc1 (stereo partly drawn),-5%,?,-11%,35µM*,8%
O=C(/C=C\Nc1ccccc1Br)c1ccc2c(c1)OCO2,-11%,?,-15%,-30%,5µM*
C[C@H](CO)N1C[C@H](C)[C@@H](CN(C)C(=O)Nc2ccccc2)Oc2ccc(NC(=O)CCC(F)(F)F)cc2C1=O,-3%,·,·,·,·
Cc1ccc(-c2noc(CCCC(=O)Nc3cccnc3)n2)cc1,-6%,3.2µM*,-9%,-9%,0.56µM*
CO/N=C(/C(=O)N[C@@H]1C(=O)N2C(C(=O)O)=C(CSc3nc(C)c(CC(=O)O)s3)CS[C@H]12)c1csc(N)n1,·,0%,·,?,39%
COc1ccc(N2Cc3cccc(C(=O)NC(C)CCc4ccco4)c3C2=O)cc1 (stereo not drawn),?,5%,25µM*,45µM*,32%
CCc1nc2ccc(C(=O)NCCOc3ccc(OC)cc3)cn2c1N(C)Cc1nccn1C,3%,·,·,·,·
O=C(NN=C1c2ccccc2-c2ccccc21)c1ccccc1Br,-7%,10µM*,-25%,?,7.1µM*
CC(=O)NC(CC(=O)Nc1nc(-c2ccc(N(C)S(C)(=O)=O)cc2)cs1)c1ccccc1 (stereo not drawn),0%,11µM*,·,12%,4%
Cc1ccccc1NC(=O)CN1C(=O)C2C3CC(C(Br)C3Br)C2C1=O (stereo not drawn),4.7µM*,?,10µM*,56µM*,31%
CCNC(=S)NNC(=O)c1cccs1,-8%,-13%,3%,18%,11µM*
C[C@H]1CCCCO[C@@H](CN(C)C(=O)NC2CCCCC2)[C@@H](C)CN([C@@H](C)CO)C(=O)c2cc(NC(=O)Cc3ccccc3)ccc2O1,-19%,·,·,·,·
Oc1ccccc1-c1cc(C(F)(F)C(F)F)nc(-c2ccccc2)n1,5%,-6%,3%,28%,-35%
CCOC(=O)c1c(NC(=O)c2ccoc2C)sc(C(=O)N(C)C)c1C,?,-1%,20µM*,-9%,-15%
COc1cccc(-n2c(SCC(N)=O)nc3c([nH]c4ccccc43)c2=O)c1,-2%,0%,?,20µM*,7%
COc1ccc(C(=O)c2[nH]c(N)c(C(=O)NCCc3c[nH]c4ccccc34)c2-c2ccc(C(F)(F)F)cc2)cc1,-12%,·,·,·,·
Cc1noc(C)c1-c1ccc2ncnc(NCc3ccc(F)cc3)c2c1,·,-12%,·,?,9%
Cc1[nH]n(-c2ccccc2)c(=O)c1N=Nc1ccc(Cl)cc1,-9%,7%,·,?,-20%
Cc1nc(NC(=S)NC(=O)c2ccco2)sc1C(=O)N(C)C,-12%,27%,·,22µM*,23%
O=C(NC(=S)NC1CCCCCCCCCCC1)c1cccnc1,-15%,-11%,?,-1%,0%
COC(=O)c1cc(C(C)=O)n2ccccc12,30µM*,4%,6%,14%,-37%
O=C(N/C(=C\c1cn(-c2ccccc2)nc1-c1ccc(Cl)cc1)C(=O)N1CCOCC1)c1ccccc1,6%,-1%,6%,13%,6%
CCC(C)(C)NC(=O)c1ccc2c(c1)S(=O)(=O)c1ccccc1C2=O,-7%,-10%,3.5µM*,-2%,35%
C/C(=C\C(=O)c1ccc(Br)cc1)Nc1ccc(Cl)cc1,-3%,11µM*,?,-11%,7.1µM*
C[N+](C)(C)CCN1CCc2ccccc21,-2%,·,·,·,·
